# Data taken from PubChem BioAssay AID1259343 (VanderVen Lab, College of Veterinary Medicine, Cornell …, 2017).
# In all, about 6,200 compounds went through this assay and about 2,900 (47%) were called active. The set was probably picked from earlier hits. The list shows a part of the results. A number with no mark means an inactive call. No stated cut-off is given here; in the data, active means inhibition above about 50%; inactive means the rest.
# Assay: Mycobacterium tuberculosis growth inhibition, primary screen (AID 1259343)
# Conditions: inhibition: at 10 µM, stronger effect = higher value; outcome: 10 uM
row,SMILES,inhibition
1,COc1ccc(C(CC(=O)c2cccs2)Sc2ccccc2NC(C)=O)cc1 (stereo unspecified),53.2% (active)
2,Nn1ccc2nc3ccn(CCC4=CCCCC4)c(=O)c3cc2c1=O,85.4% (active)
3,Cc1cc2c(cc1C)C(=O)C(N1CCOCC1)=C(c1ccccc1)C2=O,40.4%
4,COc1ccc(/C=C/CN2CCN(c3cc(-n4cccn4)ncn3)CC2)cc1,89.8% (active)
5,O=C(NCC1COc2ccccc2O1)c1ccc2c(c1)CCC2 (stereo unspecified),66.8% (active)
6,Clc1cnc(NN=Cc2cccs2)c(Cl)c1,-11.6%
7,[O-]/[N+](Cc1ccccc1)=N/OCc1ccccc1,83.2% (active)
8,O=c1c(Cl)c(Cl)cnn1CCOc1ccc(Br)cc1,33.5%
9,Cc1cc(NC(=O)C(C)Oc2ccc3c(=O)c(-c4ccccc4)c(C)oc3c2)no1 (stereo unspecified),70.1% (active)
10,COc1ccc(Nc2ccc3c(C4CC4)noc3n2)cc1,85.2% (active)
11,O=C1c2cccc(O)c2CCN1Cc1ccc(Br)cc1,19.3%
12,Cc1c(NC(=S)NCc2ccccn2)c(=O)n(-c2ccccc2)n1C,92.7% (active)
13,CCc1c(C)nc(-n2nc(C)cc2NC(=O)Cc2ccc([N+](=O)[O-])cc2)[nH]c1=O,78.5% (active)
14,Cc1ccc(S(=O)(=O)NCC2CCN(c3ccccc3)C2)c(C)c1 (stereo unspecified),52.8% (active)
15,Nc1nc(-c2ccccc2Cl)co1,12%
16,CCC(O)c1ccc(OCCCC(C)(C)C#N)cc1 (stereo unspecified),90.6% (active)
17,CC(N=c1ccccn1C(=O)Nc1ccc(Cl)c(Cl)c1)c1ccco1 (stereo unspecified),-3.96%
18,Cc1ccc(CSc2nc(=O)n3ccc(C)cc3n2)cc1,24.5%
19,CSc1nsc(SCC2=NNC(=O)c3ccccc3O2)n1,101% (active)
20,Brc1cccc(N2CCC(CNc3ncccn3)C2)c1 (stereo unspecified),90.2% (active)
21,Cc1cc(C2=NNC(=NC3CCCC3)SC2)c(C)n1Cc1ccco1,99.4% (active)
22,O=C(NCCc1ccc2c(c1)OCCO2)C12CC3CC(CC(C3)C1)C2,45.1%
23,C=CCC(=O)N1CCC(C(=O)Nc2ccc(-c3cccc(C)c3)cc2)CC1,91.9% (active)
24,O=[N+]([O-])c1ccc(NN=C2CC3CC=CC23)c([N+](=O)[O-])c1 (stereo unspecified),92% (active)
25,CC(O)c1cccc(OCc2ccc(S(=O)(=O)C(F)F)cc2)c1 (stereo unspecified),88.2% (active)
26,Cc1cc(C=C2Sc3ccccc3N2C)cc(C)[n+]1-c1ccccc1,41.1%

row,SMILES,inhibition
1,COc1ccc2c(c1)CC(C(=O)N(C)Cc1ccco1)CO2 (stereo unspecified),-34.5%
2,Clc1ccc(OCC2CCCNC2)c2ccccc12 (stereo unspecified),77.8% (active)
3,O=c1cc(-c2ccccc2)nc2sc(Br)nn12,102% (active)
4,c1csc(CCNc2ncnc3sc4c(c23)CCC4)c1,-1.33%
5,COc1cccc(C=CC(=O)c2ccc(N3CCCC3=O)cc2)c1OC,40%
6,O=C(NNC(=O)c1ccc(COc2ccccc2)o1)c1ccco1,59.7% (active)
7,COc1cc(OC)c2c(=O)c(-c3ccccc3)coc2c1,70.5% (active)
8,O=S(=O)(c1cc(Br)ccc1Br)N1CCc2ccccc21,102% (active)
9,CCOC(=O)CNC(=O)CSc1ncnc2c1nnn2Cc1ccccc1,-26.6%
10,C=CCn1c(SCc2c(C)noc2C)nc2sc(C)c(C)c2c1=O,30.8%
11,O=c1[nH]c(=S)[nH]c2nc(-c3cccs3)cc(C(F)(F)F)c12,34.4%
12,CCc1cc(=O)[nH]c(-n2nc(C)cc2NC(=O)C2c3ccccc3Oc3ccccc32)n1,101% (active)
13,O=C(O)c1cnc(/C=C/c2cc(Br)cs2)s1,-34.7%
14,Cc1cc(NC(=O)C23CC4CC(CC(C4)C2)C3)n(-c2nc(C)c(C)c(=O)[nH]2)n1,14.6%
15,O=c1c2cc(-c3cccs3)nn2ccn1Cc1nc(-c2ccccc2)no1,4.57%
16,O=C(Cc1cccc(F)c1)NCc1ccc(Cl)s1,64.5% (active)
17,O=C(NCC(F)(F)F)c1cc(-c2ccccc2Cl)n[nH]1,30.1%
18,N#Cc1c(Cl)cccc1Oc1cccc(C(=O)O)c1,6.19%
19,NC(=O)c1ccc(Cn2nc(-c3cccs3)oc2=O)cc1,14.6%
20,COc1ccc(-c2nn3c(nc2=O)-c2ccccc2NC3C(C)C)cc1 (stereo unspecified),inactive
21,CCOc1c(Br)cc(C=CC(=O)c2ccc(OC)cc2)cc1OC,14.3%
22,CNC(=O)C1CCN(C(=O)COc2ccc(Oc3ccc(C)cc3)cc2)CC1,-12.7%
23,CC(=NNc1ccnc2cc(Cl)ccc12)c1ccc(C)o1,2.38%
24,O=c1ccc(-c2ccc(F)cc2)nn1Cc1ccc(C(F)(F)F)cc1,20%
25,NC(=S)NN=Cc1ccc(-c2ccc(SC(F)F)cc2)o1,103% (active)
26,O=C(O)c1cnc(/C=C/c2cnn(-c3ccc(Cl)cc3)c2)s1,62.2% (active)

row,SMILES,inhibition
1,CCCN1C(=O)C(=Cc2ccc(OC)cc2OC)SC1=S,2.79%
2,CN1N=C(c2ccc(F)c(F)c2)CSC1=NCc1ccccc1,18.9%
3,Cc1cc(C2=NNC(=NC3CC3)SC2)c(C)n1-c1ccccc1F,95.9% (active)
4,Cc1nc(-n2nc(C3CC3)cc2NC(=O)c2cccc(F)c2)[nH]c(=O)c1C,100% (active)
5,Cc1cc(OCC2CN(C(=O)Cc3cccc(Cl)c3)CCO2)ccc1Cl (stereo unspecified),31%
6,COc1ccc(/C=N\n2c(-c3ccc(Cl)cc3)csc2=N)cc1,38.1%
7,Cc1ccc2oc(-c3ccc(C)c(N)c3)nc2c1,37.6%
8,Brc1ccc(CSc2nnc(-c3ccc4c(c3)OCO4)o2)cc1,59.2% (active)
9,O=C(Nc1cccc(-c2cccc(Cl)c2)c1)C1CCN(C(=O)c2ccccc2)CC1,85.9% (active)
10,CC(=NNC(N)=S)c1ccc(C)cc1,76.6% (active)
11,CCOC(=O)c1nn(-c2ccc(C(C)C)cc2)c(=O)c2c(N)scc12,101% (active)
12,Cn1cc(C=NNc2ccccc2)c2ccccc21,-30.1%
13,O=C(CC1Cc2ccccc2C1)N1CCC2(CCc3ccccc32)C1 (stereo unspecified),31.8%
14,O=C(NCCNc1ncc(C(F)(F)F)cc1Cl)C1Cc2ccccc2S1 (stereo unspecified),46.4%
15,Cc1nn2c(NCCCN(C)C)cc(-c3ccccc3)nc2c1-c1ccccc1,-0.28%
16,Cc1ccc(Sc2ccc(NC(=O)C3=COCCO3)cc2)cc1C,33.3%
17,CCOC(=O)CSc1nnc(CSc2cc(C)nc(N3CCCC3)n2)o1,93.2% (active)
18,Cc1cc(C(=O)N2CCC(N3CCCC(C(=O)N4CCOCC4)C3)CC2)no1 (stereo unspecified),-0.96%
19,N#CC(Cc1ccccc1)NC(=O)/C=C/c1ccccc1Br (stereo unspecified),88.1% (active)
20,Cc1[nH]ncc1CCCNC(=O)Nc1ccc(Cl)c(Cl)c1,-9.82%
21,O=C(NCCc1ccc(C(F)(F)F)cc1)NCCc1cccs1,31.3%
22,CC(C)C1Oc2ccccc2C2CC(c3ccccc3)=NN21 (stereo unspecified),63.4% (active)
23,O=C(NCC1CCCCO1)c1ccc2oc(CCCc3ccccc3)nc2c1 (stereo unspecified),47%
24,CC1CCc2c(sc(NC(=O)CN3CCOC(C)C3)c2C#N)C1 (stereo unspecified),30.6%
25,c1ccc(Cc2nnc3sc(-c4ccco4)nn23)cc1,21.3%
26,Cc1ccn(CC(=O)N2CCC(C(=O)Nc3ccc(Oc4ccccc4F)cc3)CC2)n1,19.3%

row,SMILES,inhibition
1,Cc1ccc(SCC(=O)NC23CC4CC(CC(C4)C2)C3)cc1C,-43.9%
2,CCOC(=O)Cn1c(=NC(=O)c2cc(C)no2)sc2cccc(F)c21,49.7%
3,O=C(Nc1cccc(-c2cccc(Cl)c2)c1)C1CCN(C(=O)c2cccnc2)CC1,inactive
4,O=c1[nH]c2sc3c(c2c2ncnn12)CCCC3,-17.8%
5,Cc1ccccc1C(c1ncccc1C)N(C)C(=O)C1CCN(CCCOc2ccc(F)cc2)CC1 (stereo unspecified),60.1% (active)
6,COc1ccc(C=C2N=C(c3cccc(F)c3)OC2=O)cc1,3.76%
7,O=C(Cc1cc(-c2cc3ccccc3o2)on1)N1CCCCC1,22.8%
8,CCCS(=O)(=O)Oc1ccc([N+](=O)[O-])cc1-c1nc2ccccc2o1,99.4% (active)
9,CN(C)c1cccc(Nc2nccc3c2cc(-c2ccsc2)n3C)c1,63.8% (active)
10,COc1cc(CNCCO)cc(Cl)c1OCc1ccc(Cl)cc1Cl,83% (active)
11,Cc1sc(NC(=O)C2CC2)c(C(=O)N2CCc3ccccc32)c1C,-6.91%
12,Nc1nc(-c2ccc(Cl)s2)cs1,86.7% (active)
13,O=c1ccc(-c2ccccc2)nn1Cc1cccc(Cl)c1,92.4% (active)
14,O=C(COc1ccc(F)cc1)NCc1csc(Br)c1,-34.9%
15,C=C=C/C=C/C=C\Oc1ccc(CO)cc1O/C=C\C=C\C=C=C,88.7% (active)
16,Cc1cc(-c2csc(NC3CCCC3)n2)c(C)n1CC1CCCO1 (stereo unspecified),23.4%
17,O=C(Nc1ccc(-n2cccn2)nc1)C1CC(c2cccc(F)c2)=NO1 (stereo unspecified),14.1%
18,CSc1ccc(C=CC(=O)c2ccc3c(c2)OCCO3)cc1,-10.1%
19,CC(C)c1ccc(NC(=O)c2ccc(S(N)(=O)=O)cc2)cc1,2.35%
20,O=C(O)c1cc(O)c2c(c1)C(=O)c1cc(O)cc(O)c1C2=O,91.8% (active)
21,CCCCC(CC)CN1CNC(=S)NC1 (stereo unspecified),48.2%
22,Cn1nc(CC(=O)NC2CCC3CCCCC3C2)c2ccccc2c1=O (stereo unspecified),14.5%
23,CCOC(=O)CSc1nnc(Nc2ccc(C)cc2)s1,-19.5%
